The record followed here is PubChem BioAssay (NCATS).

Inconclusive results are not listed. Activity calls are given as the source filed them. Unless noted, the call rests on the fitted dose curve; in most records, active means well fitted curve in the direction sought with a large enough effect; inconclusive means small, poorly fitted or top-dose-only effect, or another doubt; inactive means no such curve, though single readings can be large; an effect the other way counts as inactive or inconclusive.

The target in test [1] is Lysosomal acid glucosylceramidase (Homo sapiens) (UniProt P04062). Kind of test: Glucocerebrosidase-p2 (AID 348; in the data active means potency below about 10 µM; further: potency means the concentration at half of the fitted maximal effect). The following applies: purified GBA, blue fluorogenic substrate, 40 min. The method in brief: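 Normal human glucocerebrosidase (0.2 nM) with blue fluorogenic substrate (80 uM final) in citrate/phosphate pH 5.9 with 10mM sodium taurocholate, 0.01% tween-20; 40 min RT, NaOH/glycine stop; fluorescence Ex 365/Em 440; AC50 from a titration from 0.6 nM upwards.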
Chain of Lysosomal acid glucosylceramidase (Homo sapiens) (P04062 whole entry, looked up): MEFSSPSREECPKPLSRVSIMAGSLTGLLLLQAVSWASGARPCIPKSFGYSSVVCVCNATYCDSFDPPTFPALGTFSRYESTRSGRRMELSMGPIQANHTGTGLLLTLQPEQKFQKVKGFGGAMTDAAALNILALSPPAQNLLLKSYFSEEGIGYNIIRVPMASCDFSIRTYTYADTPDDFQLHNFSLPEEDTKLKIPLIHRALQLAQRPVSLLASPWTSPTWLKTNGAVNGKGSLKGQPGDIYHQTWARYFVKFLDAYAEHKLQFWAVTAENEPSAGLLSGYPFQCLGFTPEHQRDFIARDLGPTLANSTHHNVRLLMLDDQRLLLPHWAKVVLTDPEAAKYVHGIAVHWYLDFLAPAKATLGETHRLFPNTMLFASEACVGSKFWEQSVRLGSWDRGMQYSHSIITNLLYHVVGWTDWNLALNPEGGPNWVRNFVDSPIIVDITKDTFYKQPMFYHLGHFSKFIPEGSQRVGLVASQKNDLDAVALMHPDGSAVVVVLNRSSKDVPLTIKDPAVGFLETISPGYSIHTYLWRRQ

Test [2] can be described thus: AP1 Signaling Pathway (AID 357; active means well fitted curve in either direction with a large enough effect, not every such curve was filed as active;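 further: ME-180 reporter cells stimulated with EGF at its EC50 level; on the % scale 0 is the no-effect control and ±100 the full control effect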). The following applies: ME-180 AP-1-bla reporter, EGF-induced, beta-lactamase ratio, 5 h; at 7.69 µM (top of the series) unless noted. The method, boiled down: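 In this screen, ME-180 cells in Opti-MEM with 0.5% dialyzed FBS received EC50 EGF and compound titrations for 5 h. AP-1 reporter beta-lactamase was detected via CCF4 ratio, giving AC50 for positive and negative modulators.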

In test [3] the target is Cytochrome P450 1A2 (Homo sapiens) (UniProt P05177). As to the kind of experiment: p450-cyp1a2 (AID 410; calls by dose curve; further: potency means the concentration at half of the fitted maximal effect). The following applies: recombinant CYP1A2, luciferin-ME demethylation, luminescence; series mostly up to 57 µM. The method in brief: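 20nM CYP1A2, 100uM Luciferin-ME (=Km), 100mM KPO4; cpd 10 min RT; +NADPH regen, 60 min RT; stop/detect 20 min; luminescence. Normalized to furafylline 57 uM = full inhibition.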
Chain of Cytochrome P450 1A2 (Homo sapiens) (P05177 whole entry, looked up): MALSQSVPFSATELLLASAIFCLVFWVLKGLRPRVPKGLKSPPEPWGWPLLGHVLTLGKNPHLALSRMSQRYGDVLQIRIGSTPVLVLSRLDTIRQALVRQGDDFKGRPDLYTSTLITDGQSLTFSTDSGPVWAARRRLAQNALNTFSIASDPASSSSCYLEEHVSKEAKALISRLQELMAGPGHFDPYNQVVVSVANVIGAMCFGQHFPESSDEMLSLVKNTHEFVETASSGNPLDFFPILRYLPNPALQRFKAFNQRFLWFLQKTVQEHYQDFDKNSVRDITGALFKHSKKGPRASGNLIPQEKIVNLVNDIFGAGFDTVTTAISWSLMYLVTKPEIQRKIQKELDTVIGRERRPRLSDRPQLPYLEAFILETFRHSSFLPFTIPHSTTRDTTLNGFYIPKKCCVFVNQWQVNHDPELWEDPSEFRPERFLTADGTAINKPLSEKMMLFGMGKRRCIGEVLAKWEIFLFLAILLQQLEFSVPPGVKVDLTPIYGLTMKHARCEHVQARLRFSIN

A short description of test [4]: NFAT Signaling Pathway (AID 444; active means well fitted curve in either direction with a large enough effect, not every such curve was filed as active;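 further: carbachol stimulus at about its EC50 of 1 µM final; on the % scale 0 is the no-effect control and ±100 the full control effect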). As to conditions: Jurkat NFAT-bla M1, carbachol, beta-lactamase ratio, 5 h; at 7.69 µM (top of the series) unless noted. The method in brief:
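Read-out: CCF4 FRET ratio (460 nm/530 nm) after 1 h RT dye loading, used for %activity and AC50 from titration series. Cells: Jurkat NFAT-β-lactamase/M1 line, treated with compound plus 1 uM carbachol for 5 h, 37 °C.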

Test [5] in a line: Stat Signaling Pathway (AID 446; active means well fitted curve in either direction with a large enough effect, not every such curve was filed as active;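 further: ME-180 cervical cancer cells given 40 pM IL-6 alongside compound; SIE-controlled beta-lactamase reporter measured as 460/530 nm FRET emission ratio; on the % scale 0 is the no-effect control and ±100 the full control effect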). The following applies: ME-180 (cervical carcinoma) SIE beta-lactamase reporter, IL-6 stimulated, 5 h; at 7.69 µM (top of the series) unless noted. The method in brief: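 Emission at 460 and 530 nm (excitation 405 nm) reports SIE-controlled beta-lactamase in ME-180 cells. Cells received compound with 40 pM IL-6 for 5 hrs at 37 C; data scaled between 300 pM IL-6 and 125 nM JAK-inhibitor controls.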

Test [6] concerns the target Glucocorticoid receptor (Homo sapiens) (UniProt P04150). Kind of test: GR-GFP Redistribution (AID 450;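 active means compounds whose dose series gives a full or clear partial fitted curve of increased nuclear translocation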; further: potency means the concentration at half of the fitted maximal effect). The following applies: U2OS GR-GFP nuclear translocation, laser cytometry, 2 h.
Test [7] shares this target. Kind of test: GR-EFC Redistribution (AID 451; calls by dose curve; further: potency means the concentration at half of the fitted maximal effect). As to conditions: CHO-K1 GR-EFC translocation, beta-gal luminescence, 2 h. The method, boiled down:
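Translocation of GR-ED fusion to nuclear EA restores b-gal, read by luminescence after 1 h room-temperature detection. Engineered CHO-K1 biosensor cells, 1,000/well, exposed 2 h at 37 C to titrations up to 46 uM final.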

Test [8] addresses Mitogen-activated protein kinase 10 (Mus musculus) (UniProt Q61831). As to the kind of experiment: JNK3 AlphaScreen Assay (AID 530; active means well fitted curve in either direction with a large enough effect, not every such curve was filed as active;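 further: kinase came from lysate of stimulated human HepG2 cells; signal reports phosphorylation of biotinylated GST-cJun 1-79 at Ser73 with 10 µM ATP; on the % scale 0 is the no-effect control and ±100 the full control effect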). As to conditions: JNK3 lysate, c-Jun phosphorylation; series mostly up to 57.1 µM. The method in brief: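 Kinase buffer: 20 mM Tris-HCl pH 7.6, 10 mM MgCl2, 1 mM DTT, 0.1 mM Na3VO4, 0.01% Tween-20; ATP 10 uM. Substrate biotin-GST-cJun(1-79), enzyme from activated HepG2 lysates. Detection by Ser73 phospho-antibody AlphaScreen.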

The target of test [9] is 3',5'-cyclic-AMP phosphodiesterase 4B (Homo sapiens) (UniProt Q07343). As to the kind of experiment: qHTS Assay for Inhibitors of PDE-IV (AID 607; active means well fitted activation curve with a large enough effect in the main read-out, with a control signal flat, not every such curve was filed as active; further: % of control where 0% means no effect). As to conditions: HEK293 ACTOne CNG channel cells, membrane potential fluorescence; series mostly up to 22.9 µM. The method, boiled down:
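The readout is membrane depolarisation from a cAMP-sensing CNG channel, detected with a potential dye at ex 535/em 590. Cells were HEK293-derived (endogenous PDE-IV) at 1000 cells/well, titrated up to 22.9 uM final.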
(In general: In qHTS, concentration-response curves come from the screen itself.)

In test [10] the target is Cytochrome P450 3A4 (Homo sapiens) (UniProt P08684). Kind of test: qHTS Assay for Inhibitors and Substrates of Cytochrome P450 3A4 (AID 884). Further: potency means the concentration at half of the fitted maximal effect; nearly all actives have a fitted effect of over 50% in size. As to conditions: recombinant CYP3A4, Luciferin-PPXE luminescence; series mostly up to 57.1 µM. The method, boiled down:
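Luminescent readout of luciferin produced by CYP3A4 (20 nM) dealkylation of Luciferin-PPXE, 25 uM (its KM). NADPH-driven reaction ran 60 min at RT after 10 min compound preincubation; data scaled to 57 uM ketoconazole as 100% inhibition.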

Test [11] has the same target. As to the kind of experiment: qHTS Assay for Activators of Cytochrome P450 3A4 (AID 885). Further: nearly all actives have a fitted effect of over 65% in size. The following applies: recombinant CYP3A4, Luciferin-PPXE luminescence, 60 min; series mostly up to 57.1 µM. The method, boiled down: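 Activators are scored by enhanced luminescence from CYP3A4 conversion of luciferin-PPXE (25uM, equal to KM) to luciferin, after 60 min at RT with an NADPH-regenerating system.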

For test [12], the target named is Dual specificity protein kinase CLK4 (Homo sapiens) (UniProt Q9HAZ1). Kind of test: qHTS Assay for Inhibitors of CDC-like Kinase 4 (Kinase-Glo Assay) (AID 1770). Further: nearly all actives have a fitted effect of over 65% in size. Further: potency means the concentration at half of the fitted maximal effect. As to conditions: recombinant Clk4, Kinase-Glo ATP depletion luminescence; series mostly up to 66.7 µM. The method, boiled down: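 Inhibition was judged from remaining ATP, measured by Ultra-Glo luciferase bioluminescence after Clk4 (25 nM) had acted on RS peptide at 1 uM ATP for 4.5 hours, room temperature.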
Chain of Dual specificity protein kinase CLK4 (Homo sapiens) (Q9HAZ1 whole entry, looked up): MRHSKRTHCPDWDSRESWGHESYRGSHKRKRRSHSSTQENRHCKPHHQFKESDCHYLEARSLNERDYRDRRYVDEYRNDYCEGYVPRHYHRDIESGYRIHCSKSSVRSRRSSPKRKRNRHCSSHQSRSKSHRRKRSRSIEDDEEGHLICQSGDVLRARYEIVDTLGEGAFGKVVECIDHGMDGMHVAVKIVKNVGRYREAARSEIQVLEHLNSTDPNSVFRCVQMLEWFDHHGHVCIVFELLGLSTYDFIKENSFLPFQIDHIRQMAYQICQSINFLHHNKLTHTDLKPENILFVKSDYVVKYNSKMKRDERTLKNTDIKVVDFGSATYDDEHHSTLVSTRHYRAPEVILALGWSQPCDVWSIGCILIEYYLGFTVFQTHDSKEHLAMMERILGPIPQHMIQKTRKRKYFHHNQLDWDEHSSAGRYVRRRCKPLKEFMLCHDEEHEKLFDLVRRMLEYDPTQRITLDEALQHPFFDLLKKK

The target is the same in test [13]. As to the kind of experiment: qHTS Assay for Inhibitors of CDC-like Kinase 4 (ADP-Glo Assay) (AID 1771). Further: nearly all actives have a fitted effect of over 70% in size. Further: potency means the concentration at half of the fitted maximal effect. The following applies: recombinant CLK4, ADP-Glo luminescence; series mostly up to 80 µM. The method in brief:
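25 nM Clk4, 100 uM RS peptide, 1 uM ATP (final); 2 mM MgCl2, 0.5 mM EGTA, 2.5 mM DTT, 0.01% Triton X-100; 1 hr RT. ADP-Glo readout: ATP depletion 45 min, conversion/luciferase 30 min, luminescence.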

Test [14] has the same target. As to the kind of experiment: qHTS Assay for Inhibitors of CDC-like Kinase 4 (ADP-FP Assay) (AID 1795). Further: nearly all actives have a fitted effect of over 60% in size. Further: potency means the concentration at half of the fitted maximal effect. The following applies: Transcreener ADP fluorescence polarization; series mostly up to 50 µM. The method in brief:
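Inhibition of ADP formation by 6.25 nM Clk4 is measured using 1 uM ATP and 100 uM RS repeat peptide over one hour. Produced ADP displaces a fluorescent tracer from antibody, lowering polarization.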

Test [15] addresses Ubiquitin carboxyl-terminal hydrolase 1 (Homo sapiens) (UniProt O94782). Kind of test: Inhibitors of USP1/UAF1: Pilot qHTS (AID 504865).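 Further: rhodamine fluorescence freed from ubiquitin-rhodamine substrate followed over time; top concentration of the series differs between compounds; on the % scale 0 is the no-effect control and ±100 the full control effect; nearly all actives have a fitted effect of over 35% in size.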 The following applies: purified USP1/UAF1, Ub-rhodamine cleavage fluorescence; series mostly up to 54.9 µM. The method, boiled down: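 Kinetic fluorescence assay: 1nM USP1/UAF1, 15 min compound preincubation, then 150nM Ub-Rho; 480/540 nm.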

Test [16] in a line: Primary qHTS for small molecule stabilizers of the endoplasmic reticulum resident proteome: Secreted ER Calcium Modulated Protein (SERCaMP) assay (AID 1508630). Further: on the % scale 0 is the no-effect control and ±100 the full control effect. The following applies: SH-SY5Y GLuc-SERCaMP (Gaussia luciferase released on ER calcium loss) secretion, thapsigargin, luminescence; series mostly up to 38.4 µM. The method in brief: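 The SH-SY5Y reporter protocol was run at 3 concentrations up to 38.3 uM (primary) or 11 concentrations (follow-up): 16 h compound, 100 nM thapsigargin for 4 h, then extracellular luciferase luminescence.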

Chain of Ubiquitin carboxyl-terminal hydrolase 1 (Homo sapiens) (O94782 whole entry, looked up): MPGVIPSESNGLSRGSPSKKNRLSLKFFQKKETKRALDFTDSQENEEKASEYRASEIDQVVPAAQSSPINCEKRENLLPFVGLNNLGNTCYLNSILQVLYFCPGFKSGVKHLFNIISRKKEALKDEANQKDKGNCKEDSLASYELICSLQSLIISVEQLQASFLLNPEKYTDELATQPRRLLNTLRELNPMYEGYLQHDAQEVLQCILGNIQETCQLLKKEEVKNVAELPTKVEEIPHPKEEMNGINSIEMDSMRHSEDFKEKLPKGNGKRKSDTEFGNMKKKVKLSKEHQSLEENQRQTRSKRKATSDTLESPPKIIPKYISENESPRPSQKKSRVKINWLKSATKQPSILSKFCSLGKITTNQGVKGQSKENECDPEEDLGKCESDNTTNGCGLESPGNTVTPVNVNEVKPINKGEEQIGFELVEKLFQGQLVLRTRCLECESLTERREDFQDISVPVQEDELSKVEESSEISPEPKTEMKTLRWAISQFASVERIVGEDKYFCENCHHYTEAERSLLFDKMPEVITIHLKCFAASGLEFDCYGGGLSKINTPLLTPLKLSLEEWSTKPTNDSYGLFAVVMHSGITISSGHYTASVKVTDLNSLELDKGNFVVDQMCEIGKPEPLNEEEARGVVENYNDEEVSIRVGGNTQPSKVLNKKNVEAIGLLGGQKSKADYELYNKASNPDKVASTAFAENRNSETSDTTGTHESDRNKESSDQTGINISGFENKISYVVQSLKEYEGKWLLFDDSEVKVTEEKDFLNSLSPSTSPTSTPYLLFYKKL
Chain of Cytochrome P450 3A4 (Homo sapiens) (P08684 whole entry, looked up): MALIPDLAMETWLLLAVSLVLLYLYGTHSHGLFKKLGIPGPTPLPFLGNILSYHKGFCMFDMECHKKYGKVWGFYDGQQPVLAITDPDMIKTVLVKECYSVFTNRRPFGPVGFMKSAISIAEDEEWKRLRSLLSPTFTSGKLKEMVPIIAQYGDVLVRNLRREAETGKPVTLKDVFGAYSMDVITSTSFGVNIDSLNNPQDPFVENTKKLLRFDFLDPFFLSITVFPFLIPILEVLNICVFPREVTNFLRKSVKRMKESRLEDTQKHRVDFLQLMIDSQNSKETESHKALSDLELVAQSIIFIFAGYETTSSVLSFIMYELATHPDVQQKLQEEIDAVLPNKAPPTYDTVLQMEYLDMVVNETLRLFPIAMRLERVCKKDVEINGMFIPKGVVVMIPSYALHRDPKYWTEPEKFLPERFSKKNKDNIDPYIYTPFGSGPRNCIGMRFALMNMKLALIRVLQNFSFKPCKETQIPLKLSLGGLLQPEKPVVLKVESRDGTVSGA
Chain of Glucocorticoid receptor (Homo sapiens) (P04150 whole entry, looked up): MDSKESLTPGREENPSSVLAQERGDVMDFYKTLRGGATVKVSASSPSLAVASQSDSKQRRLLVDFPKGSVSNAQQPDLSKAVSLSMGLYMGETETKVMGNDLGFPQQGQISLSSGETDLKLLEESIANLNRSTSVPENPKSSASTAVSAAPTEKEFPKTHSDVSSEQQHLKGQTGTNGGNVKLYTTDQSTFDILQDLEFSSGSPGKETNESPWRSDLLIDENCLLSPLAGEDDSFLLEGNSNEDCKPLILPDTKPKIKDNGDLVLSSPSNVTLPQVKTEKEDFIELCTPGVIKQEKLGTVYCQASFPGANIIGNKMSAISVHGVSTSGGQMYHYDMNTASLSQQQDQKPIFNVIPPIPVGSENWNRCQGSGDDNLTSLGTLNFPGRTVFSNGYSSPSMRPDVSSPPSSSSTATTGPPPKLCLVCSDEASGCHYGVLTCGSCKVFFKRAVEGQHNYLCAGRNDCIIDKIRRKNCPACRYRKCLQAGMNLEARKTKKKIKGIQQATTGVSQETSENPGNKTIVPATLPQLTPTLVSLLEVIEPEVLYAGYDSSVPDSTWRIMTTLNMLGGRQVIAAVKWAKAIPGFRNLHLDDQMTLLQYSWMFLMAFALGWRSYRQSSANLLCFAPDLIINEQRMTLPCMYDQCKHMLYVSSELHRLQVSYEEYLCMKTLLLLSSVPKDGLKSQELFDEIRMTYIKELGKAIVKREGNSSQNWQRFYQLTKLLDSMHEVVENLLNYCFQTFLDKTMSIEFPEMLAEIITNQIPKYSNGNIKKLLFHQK
Chain of 3',5'-cyclic-AMP phosphodiesterase 4B (Homo sapiens) (Q07343 whole entry, looked up): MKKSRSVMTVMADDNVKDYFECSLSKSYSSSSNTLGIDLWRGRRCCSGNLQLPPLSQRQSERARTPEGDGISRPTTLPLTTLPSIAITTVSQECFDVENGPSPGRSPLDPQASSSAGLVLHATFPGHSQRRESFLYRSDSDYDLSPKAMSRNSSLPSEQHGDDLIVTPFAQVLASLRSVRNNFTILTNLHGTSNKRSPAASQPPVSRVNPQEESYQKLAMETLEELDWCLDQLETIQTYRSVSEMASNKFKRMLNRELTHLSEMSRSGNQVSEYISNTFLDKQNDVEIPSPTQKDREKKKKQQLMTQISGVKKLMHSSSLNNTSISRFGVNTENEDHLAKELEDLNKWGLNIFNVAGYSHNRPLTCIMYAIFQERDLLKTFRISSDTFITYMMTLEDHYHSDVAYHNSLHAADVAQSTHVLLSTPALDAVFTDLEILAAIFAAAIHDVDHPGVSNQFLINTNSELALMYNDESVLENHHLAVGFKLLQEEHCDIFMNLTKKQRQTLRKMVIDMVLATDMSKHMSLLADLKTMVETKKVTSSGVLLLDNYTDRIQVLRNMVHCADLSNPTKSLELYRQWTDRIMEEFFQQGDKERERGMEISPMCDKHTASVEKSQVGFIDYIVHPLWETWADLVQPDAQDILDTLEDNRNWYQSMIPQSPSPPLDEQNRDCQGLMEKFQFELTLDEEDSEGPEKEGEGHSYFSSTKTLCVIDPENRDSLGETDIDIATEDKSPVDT

`Cc1cccc(CNc2ncncc2-c2cccnc2)c1`: the Potency in [1] was > 11.4 µM (inactive); in test [3], 0.794 µM (active); in test [6], > 46 µM (inactive); in test [7], > 46 µM (inactive); in test [10], 0.631 µM (active). The figures for the activity change, negative = inhibition in [2] and in test [4] were 11.8% (inactive) and 12% (inactive), respectively. The activity, negative = inhibition in test [5] was 10.4% (inactive). Moreover, the Potency result in test [8], in [9], in test [11], in test [12], in test [13] and in [14] was “inactive” in each case. The Potency entry in test [15] is “inactive”. The outcome in [16] was inactive.
As for `Cc1nc2cncnc2n(Cc2ccc(F)cc2)c1=O`, the Potency is > 11.4 µM (inactive) in [1], 10 µM (active) in test [3], > 9.22 µM (inactive) in [6] and > 46 µM (inactive) in [7]. Moreover, the activity change, negative = inhibition was -6.19% (inactive) in test [2] and 9.35% (inactive) in test [4]. The activity, negative = inhibition in [5] is -9.93% (inactive). For the same molecule, the Potency result in test [8], in test [9], in test [11], in [12], in test [13] and in [14] was “inactive” each time. In test [15], the Potency entry is “inactive”. Also, the outcome in [16] was inactive.
Consider `CNc1nc(-c2ccccc2C)nc2ccccc12`, for which the Potency in test [1] was 8.72 µM (active); in test [3] it was 0.501 µM (active); in test [6], > 46 µM (inactive); in test [7], > 46 µM (inactive); in test [12], 12.6 µM (active); in [13], 12.6 µM (active). For the same molecule, the Potency in test [14] is 14.1 µM (active). Besides, the activity change, negative = inhibition in test [2] was 8.12% (inactive); in test [4] it was 3.1% (inactive). Besides, the activity, negative = inhibition in test [5] was 9% (inactive). Besides, the Potency entry in test [8], in test [9], in [11] and in [15] was “inactive” each time. In test [16], the outcome was inactive.
As for `c1cncc(-c2cc(-n3ccnc3)ncn2)c1`, the Potency in test [1] is > 11.4 µM (inactive); in test [3], 0.1 µM (active); in test [6], > 46 µM (inactive); in [7], > 46 µM (inactive); in [10], 1.58 µM (active); in [12] it was 0.794 µM (active). Moreover, the Potency in [13] was 0.708 µM (active); in test [14] it was 0.501 µM (active). The activity change, negative = inhibition was -4.01% (inactive) in [2] and 4.07% (inactive) in test [4]. Moreover, the activity, negative = inhibition in test [5] is 14.8% (inactive). In addition, the Potency result in [8], in [9], in [11] and in test [15] was “inactive” each time. Further, in test [16], the outcome was inactive.
On to `Cc1noc(C)c1-c1nccc(N(C)C)n1`, for which the Potency was > 11.4 µM (inactive) in test [1], 0.631 µM (active) in [3], > 46 µM (inactive) in test [6] and > 46 µM (inactive) in test [7]. In addition, the activity change, negative = inhibition was 2.07% (inactive) in test [2] and -4.83% (inactive) in [4]. In test [5], the activity, negative = inhibition is 15.8% (inactive). Besides, the Potency entry in test [8], in [9], in [11], in test [12], in [13] and in [14] was “inactive” throughout. Further, the Potency entry in [15] is “inactive”. Further, the result in test [16] was inactive.
Turning to `COc1ccc(-n2c(=O)c(-c3cccc(Cl)c3)nc3cncnc32)cc1`, the Potency in test [1] is > 11.4 µM (inactive); in test [3] it was 1 µM (active); in [6], > 9.22 µM (inactive); in test [7] it was > 46 µM (inactive). The values for the activity change, negative = inhibition in [2] and in test [4] were -20.5% (inactive) and -14.1% (inactive), respectively. The activity, negative = inhibition in test [5] was -4.36% (inactive). The Potency result in [8], in [9], in test [11], in test [12], in test [13] and in [14] was “inactive” each time. Also, in test [15], the Potency entry was “inactive”. In test [16], the result was inactive.
